Records with an inconclusive call do not appear. The source made the active and inactive calls. The calls were made as follows, unless noted: active = hit-call score of the fitted dose curve at least 0.9, where 1 is the maximum; inactive = score below 0.9.
Columns and labels:
[1] = target: Oxysterols receptor LXR-alpha (Homo sapiens) (UniProt Q13133); assay: ATG_LXRa_TRANS: Attagene TRANS-FACTORIAL HepG2 Assay for human Liver X Receptor alpha (LXRa) (AID 2282980; active = hit-call score of the fitted dose curve at least 0.9, where 1 is the maximum); settings: HepG2 Attagene TRANS reporter, LXRa transactivation
Chain of Oxysterols receptor LXR-alpha (Homo sapiens) (Q13133 whole entry, looked up, the tested form may be a part): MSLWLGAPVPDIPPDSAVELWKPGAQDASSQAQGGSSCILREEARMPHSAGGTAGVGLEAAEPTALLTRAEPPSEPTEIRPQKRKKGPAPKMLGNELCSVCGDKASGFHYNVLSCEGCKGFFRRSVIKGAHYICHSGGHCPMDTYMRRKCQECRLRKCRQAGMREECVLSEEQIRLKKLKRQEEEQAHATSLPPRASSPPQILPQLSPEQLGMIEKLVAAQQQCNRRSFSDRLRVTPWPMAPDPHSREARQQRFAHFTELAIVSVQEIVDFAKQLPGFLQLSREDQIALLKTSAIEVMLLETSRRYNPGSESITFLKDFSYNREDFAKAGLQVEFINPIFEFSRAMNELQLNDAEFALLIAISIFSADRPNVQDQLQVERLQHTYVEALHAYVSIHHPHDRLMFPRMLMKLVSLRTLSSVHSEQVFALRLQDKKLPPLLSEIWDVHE
Procedure, shortened: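 HepG2 cells were transiently transfected with multiplexed reporter units driven by chimeric LXRa–GAL4 fusion proteins, then dosed for 24 h. Reporter mRNA was quantified by RT-PCR, fluorescent labelling and capillary electrophoresis; gain of signal fitted against DMSO baseline.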

[2] = target: Oxysterols receptor LXR-beta (Homo sapiens) (UniProt P55055); assay: ATG_LXRb_TRANS: Attagene TRANS-FACTORIAL HepG2 Assay for human Liver X Receptor beta (LXRb) (AID 2282981; active = hit-call score of the fitted dose curve at least 0.9, where 1 is the maximum); settings: HepG2 Attagene TRANS GAL4-LXRb reporter, mRNA
Chain of Oxysterols receptor LXR-beta (Homo sapiens) (P55055 whole entry, looked up, the tested form may be a part): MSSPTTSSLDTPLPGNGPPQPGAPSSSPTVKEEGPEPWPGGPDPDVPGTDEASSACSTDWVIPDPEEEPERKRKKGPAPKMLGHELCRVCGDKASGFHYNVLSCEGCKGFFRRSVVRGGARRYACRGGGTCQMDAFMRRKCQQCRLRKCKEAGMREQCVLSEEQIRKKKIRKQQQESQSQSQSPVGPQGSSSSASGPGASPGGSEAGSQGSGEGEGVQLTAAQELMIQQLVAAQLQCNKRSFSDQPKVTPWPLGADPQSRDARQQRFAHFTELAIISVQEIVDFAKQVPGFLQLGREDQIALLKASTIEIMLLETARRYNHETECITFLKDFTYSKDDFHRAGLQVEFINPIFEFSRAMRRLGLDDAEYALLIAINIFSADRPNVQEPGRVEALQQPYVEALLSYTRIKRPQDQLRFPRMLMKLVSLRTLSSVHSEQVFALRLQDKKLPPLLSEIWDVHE
Procedure, shortened: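 Measures induction of a Gal4-driven reporter transcript in HepG2 cells expressing an exogenous LXRb-Gal4 fusion. Cells are exposed to compound for 24 h before RNA isolation and RT-PCR with capillary electrophoresis detection.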

[3] = ATG_M_06_TRANS: Attagene TRANS-FACTORIAL HepG2 Assay for M06 Transcription Factor (Internal Marker) (AID 2282983; active = hit-call score of the fitted dose curve at least 0.9, where 1 is the maximum); settings: HepG2 Attagene TRANS M06 internal marker reporter
Procedure, shortened: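 In this multiplexed HepG2 system, compounds are incubated 24 h with cells carrying GAL4-UAS reporter units. Reporter RNA is amplified and resolved by capillary electrophoresis, and induction is scored against DMSO.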

[4] = target: Transcriptional activator Myb (Homo sapiens) (UniProt P10242); assay: ATG_Myb_CIS: Attagene CIS-FACTORIAL HepG2 Assay for human Myeloblastosis (Myb) Proto-Oncogene Transcription Factor (AID 2282986); settings: HepG2 Attagene CIS-FACTORIAL Myb reporter transcription; actives raise or lower the signal
Chain of Transcriptional activator Myb (Homo sapiens) (P10242 whole entry, looked up): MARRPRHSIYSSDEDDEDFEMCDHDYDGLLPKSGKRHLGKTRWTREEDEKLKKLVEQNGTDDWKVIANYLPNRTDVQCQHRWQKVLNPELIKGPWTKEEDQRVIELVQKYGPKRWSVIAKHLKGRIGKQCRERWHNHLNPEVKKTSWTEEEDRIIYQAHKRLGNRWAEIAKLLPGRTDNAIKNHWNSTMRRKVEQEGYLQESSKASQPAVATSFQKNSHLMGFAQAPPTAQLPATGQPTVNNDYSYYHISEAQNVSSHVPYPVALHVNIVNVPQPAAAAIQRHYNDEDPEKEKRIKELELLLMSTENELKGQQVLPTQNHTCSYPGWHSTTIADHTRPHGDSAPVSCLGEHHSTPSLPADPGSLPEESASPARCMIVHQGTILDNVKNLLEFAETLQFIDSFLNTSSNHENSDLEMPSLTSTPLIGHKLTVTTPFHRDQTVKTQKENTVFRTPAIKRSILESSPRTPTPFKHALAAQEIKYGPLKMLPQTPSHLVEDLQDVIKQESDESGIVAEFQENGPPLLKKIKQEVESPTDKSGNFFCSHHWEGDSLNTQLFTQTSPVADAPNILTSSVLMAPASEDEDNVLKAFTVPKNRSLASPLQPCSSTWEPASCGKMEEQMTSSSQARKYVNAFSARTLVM
Procedure, shortened: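 Transiently transfected HepG2 cells, treated 24 h. Reporter mRNA quantified by RT-PCR/capillary electrophoresis; bidirectional fit relative to DMSO.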

[5] = target: Nuclear respiratory factor 1 (Homo sapiens) (UniProt Q16656); assay: ATG_NRF1_CIS: Attagene CIS-FACTORIAL HepG2 Assay for human Nuclear Respiratory Factor 1 (NRF1) Orphan Gene (AID 2282987); settings: HepG2 NRF1 cis-element reporter, Attagene multiplex; actives raise or lower the signal
Chain of Nuclear respiratory factor 1 (Homo sapiens) (Q16656 whole entry, looked up, the tested form may be a part): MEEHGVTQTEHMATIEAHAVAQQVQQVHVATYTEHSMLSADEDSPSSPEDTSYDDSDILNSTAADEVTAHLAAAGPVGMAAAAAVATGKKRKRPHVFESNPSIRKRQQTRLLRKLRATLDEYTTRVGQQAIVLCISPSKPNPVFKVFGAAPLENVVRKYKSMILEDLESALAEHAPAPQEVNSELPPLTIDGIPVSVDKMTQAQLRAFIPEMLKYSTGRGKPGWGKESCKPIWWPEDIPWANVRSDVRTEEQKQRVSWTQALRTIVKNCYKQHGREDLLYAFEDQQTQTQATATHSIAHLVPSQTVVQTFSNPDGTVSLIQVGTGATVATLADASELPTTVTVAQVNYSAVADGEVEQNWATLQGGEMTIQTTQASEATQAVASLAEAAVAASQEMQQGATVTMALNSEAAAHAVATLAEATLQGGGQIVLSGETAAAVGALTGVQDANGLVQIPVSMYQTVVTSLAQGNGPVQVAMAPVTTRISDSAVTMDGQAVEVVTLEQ
Procedure, shortened: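 Cells (HepG2, transient MRTU transfection) are exposed to compound for 24 h, then RNA isolated and reporter mRNA amplified and fluorescently labelled. Fragments are separated by capillary electrophoresis; signal change is fitted bidirectionally relative to DMSO.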

[6] = ATG_NFI_CIS: Attagene CIS-FACTORIAL HepG2 Assay for human Nuclear Factor I (NFI) (AID 2282989); settings: HepG2 cis-regulatory reporter, NFI response element transcription; actives raise or lower the signal
Procedure, shortened: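 Transfected HepG2 liver cells, exposed 24 h, supplied total RNA for oligo(dT) reverse transcription and reporter-specific PCR. Labelled, HpaI-cut fragments were sized by capillary electrophoresis; DMSO set the baseline for bidirectional fitting.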

[7] = target: Myc proto-oncogene protein (Homo sapiens) (UniProt P01106); assay: ATG_Myc_CIS: Attagene CIS-FACTORIAL HepG2 Assay for human Myelocytomatosis (Myc) Proto-Oncogene Transcription Factor (AID 2282990); settings: HepG2, Attagene cis-reporter transcription factor activity; actives raise or lower the signal
Chain of Myc proto-oncogene protein (Homo sapiens) (P01106 whole entry, looked up): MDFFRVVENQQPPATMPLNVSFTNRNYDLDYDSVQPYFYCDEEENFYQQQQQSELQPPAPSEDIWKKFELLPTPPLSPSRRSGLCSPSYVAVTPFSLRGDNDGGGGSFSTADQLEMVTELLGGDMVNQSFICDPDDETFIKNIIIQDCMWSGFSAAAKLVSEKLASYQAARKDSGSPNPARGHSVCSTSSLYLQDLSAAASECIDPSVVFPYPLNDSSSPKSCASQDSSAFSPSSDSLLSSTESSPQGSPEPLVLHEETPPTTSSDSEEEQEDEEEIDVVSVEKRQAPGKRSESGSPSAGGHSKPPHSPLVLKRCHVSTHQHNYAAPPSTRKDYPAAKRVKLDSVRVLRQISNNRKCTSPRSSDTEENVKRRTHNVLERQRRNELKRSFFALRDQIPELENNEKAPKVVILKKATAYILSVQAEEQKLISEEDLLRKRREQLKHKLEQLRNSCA
Procedure, shortened: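 HepG2 cells transiently transfected with multiple cis-promoter-driven reporter transcription units, so endogenous TF activity is read. After 24 h compound exposure, reporter mRNA was quantified by RT-PCR, 6-FAM labelling, HpaI digestion and capillary electrophoresis; bidirectional fit versus DMSO.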

[8] = ATG_NRF2_ARE_CIS: Attagene CIS-FACTORIAL HepG2 Assay for human Nuclear Factor Erythroid 2 Related Factor 2 (NFR2) response to Antioxidant Response Elements (ARE) (AID 2282992); settings: HepG2 Attagene ARE/NRF2 reporter, transcription factor activity; actives raise or lower the signal;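 as to AC50: reporter mRNA level measured by RT-PCR and capillary electrophoresis fluorescence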
Procedure, shortened: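 Fluorescence intensity of reporter-specific cDNA fragments, separated by capillary electrophoresis, reflects mRNA induction in transfected HepG2 cells at 24 h. Activity is fitted bidirectionally, DMSO serving as baseline.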

[9] = ATG_Oct_MLP_CIS: Attagene CIS-FACTORIAL HepG2 Assay for human Octamer-Binding Transcription Factor (Oct) (AID 2282993); settings: HepG2 Attagene cis-factorial Oct reporter, mRNA; actives raise or lower the signal
Procedure, shortened: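 Using HepG2 cells bearing transfected cis-reporter constructs, mRNA induction was read after 24 h by fluorescent RT-PCR and capillary electrophoresis, with DMSO defining baseline for gain- or loss-of-signal fits.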

[10] = target: Cellular tumor antigen p53 (Homo sapiens) (UniProt P04637); assay: ATG_p53_CIS: Attagene CIS-FACTORIAL HepG2 Assay for human p53 Transcription Factor (AID 2282994); settings: HepG2 p53 cis-element reporter, Attagene mRNA; actives raise or lower the signal
Chain of Cellular tumor antigen p53 (Homo sapiens) (P04637 whole entry, looked up): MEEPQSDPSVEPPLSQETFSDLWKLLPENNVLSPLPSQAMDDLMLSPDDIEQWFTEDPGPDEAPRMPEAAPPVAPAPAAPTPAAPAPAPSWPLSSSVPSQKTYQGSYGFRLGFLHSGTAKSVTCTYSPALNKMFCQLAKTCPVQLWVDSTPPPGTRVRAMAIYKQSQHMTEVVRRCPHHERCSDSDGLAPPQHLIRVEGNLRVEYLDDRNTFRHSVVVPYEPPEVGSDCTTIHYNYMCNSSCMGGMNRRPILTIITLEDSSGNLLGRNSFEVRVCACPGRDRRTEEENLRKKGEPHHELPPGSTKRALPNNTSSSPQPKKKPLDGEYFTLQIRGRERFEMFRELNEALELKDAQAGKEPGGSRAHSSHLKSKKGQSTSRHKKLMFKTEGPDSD
Procedure, shortened: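 Transiently transfected HepG2 (multiple cis reporter transcription units); exposure 24 h; reporter RNA via RT-PCR, 6-FAM extension, 2 h HpaI digest at 37 C, CE detection; DMSO baseline.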

[11] = target: Hepatocyte nuclear factor 4-alpha (Homo sapiens) (UniProt P41235); assay: ATG_HNF4a_TRANS: Attagene TRANS-FACTORIAL HepG2 Assay for human Hepatocyte Nuclear Factor 4 alpha (HNF4a) (AID 2282982; active = hit-call score of the fitted dose curve at least 0.9, where 1 is the maximum); settings: HepG2 HNF4a transactivation reporter, mRNA readout
Chain of Hepatocyte nuclear factor 4-alpha (Homo sapiens) (P41235 whole entry, looked up, the tested form may be a part): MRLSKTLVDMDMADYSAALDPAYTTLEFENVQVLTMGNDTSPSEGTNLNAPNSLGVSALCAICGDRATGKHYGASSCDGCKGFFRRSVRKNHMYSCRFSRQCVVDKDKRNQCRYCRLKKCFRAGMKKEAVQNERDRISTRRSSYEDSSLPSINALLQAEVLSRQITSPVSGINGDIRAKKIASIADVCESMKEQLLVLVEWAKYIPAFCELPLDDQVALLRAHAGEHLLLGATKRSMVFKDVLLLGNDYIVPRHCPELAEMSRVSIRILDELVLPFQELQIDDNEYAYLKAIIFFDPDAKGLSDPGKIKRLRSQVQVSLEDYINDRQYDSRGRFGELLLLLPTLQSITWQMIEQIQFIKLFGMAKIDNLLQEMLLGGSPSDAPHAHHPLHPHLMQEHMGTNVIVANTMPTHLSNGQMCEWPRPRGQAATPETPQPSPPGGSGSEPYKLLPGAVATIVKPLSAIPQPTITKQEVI
Procedure, shortened: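 In this trans-factorial format, a chimeric HNF4a-GAL4 fusion drives a GAL4-UAS reporter in transfected HepG2 liver cells. After 24 h treatment, reporter mRNA induction is measured by RT-PCR with capillary electrophoresis, relative to DMSO.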

[12] = target: Nuclear receptor subfamily 4 group A member 2 (Homo sapiens) (UniProt P43354); assay: ATG_NURR1_TRANS: Attagene TRANS-FACTORIAL HepG2 Assay for human Nuclear Receptor Related Protein 1 (NURR1) (AID 2282985; active = hit-call score of the fitted dose curve at least 0.9, where 1 is the maximum); settings: HepG2 Attagene TRANS reporter, mRNA readout
Chain of Nuclear receptor subfamily 4 group A member 2 (Homo sapiens) (P43354 whole entry, looked up, the tested form may be a part): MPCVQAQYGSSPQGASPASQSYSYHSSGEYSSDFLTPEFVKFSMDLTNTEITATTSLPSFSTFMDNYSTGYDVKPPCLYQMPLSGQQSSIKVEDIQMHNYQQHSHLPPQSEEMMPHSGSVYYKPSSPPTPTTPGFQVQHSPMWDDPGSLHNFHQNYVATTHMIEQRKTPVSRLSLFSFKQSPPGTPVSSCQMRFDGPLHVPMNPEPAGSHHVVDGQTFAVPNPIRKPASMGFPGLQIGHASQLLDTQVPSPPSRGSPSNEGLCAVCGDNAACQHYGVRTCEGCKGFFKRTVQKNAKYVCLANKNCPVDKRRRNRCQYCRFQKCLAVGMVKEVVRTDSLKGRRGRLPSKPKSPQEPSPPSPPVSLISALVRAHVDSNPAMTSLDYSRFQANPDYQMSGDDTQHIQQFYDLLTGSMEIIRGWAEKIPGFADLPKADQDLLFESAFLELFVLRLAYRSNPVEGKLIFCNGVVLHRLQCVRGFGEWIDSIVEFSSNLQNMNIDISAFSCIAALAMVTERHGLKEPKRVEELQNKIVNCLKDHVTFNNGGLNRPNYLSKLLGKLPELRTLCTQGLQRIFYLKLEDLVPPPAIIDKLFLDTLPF
Procedure, shortened: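 Chimeric NR-Gal4 fusion activity measured in HepG2 after 24 h treatment. Reporter transcripts detected by RT-PCR and capillary electrophoresis fluorescence; positive-direction curve fitting against DMSO.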

[13] = ATG_M_32_TRANS: Attagene TRANS-FACTORIAL HepG2 Assay for M32 Transcription Factor (Internal Marker) (AID 2282984; active = hit-call score of the fitted dose curve at least 0.9, where 1 is the maximum;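 also: transcript level of a background control reporter unit measured by RT-PCR and capillary electrophoresis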); settings: HepG2 Attagene TRANS M32 internal marker reporter
Procedure, shortened: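 After 24 h dosing of transfected HepG2 cells, total RNA was reverse-transcribed, reporter sequences PCR-amplified, 6-FAM labelled by primer extension and HpaI-digested before capillary electrophoresis. Signal increase over DMSO was fitted.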

[14] = BSK_3C_TissueFactor: BioMAP Diversity Plus: 3C Assay for Tissue Factor Biomarker Activity (AID 2282997); settings: BioMAP 3C HUVEC, tissue factor biomarker readout; actives raise or lower the signal
Procedure, shortened: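 Readout: Tissue Factor ELISA. Cells: human primary umbilical vein endothelium. Time: 24 h after dosing. Analysis: bidirectional fit, DMSO baseline.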

[15] = BSK_3C_uPAR: BioMAP Diversity Plus: 3C Assay for Urokinase-type plasminogen activator receptor (uPAR) Biomarker Activity (AID 2282998); settings: BioMAP 3C HUVEC, uPAR biomarker ELISA; actives raise or lower the signal
Procedure, shortened: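 In this endothelial cell-based assay, human umbilical vein primary cells were treated with chemicals and harvested at 24 h. uPAR was quantified using ELISA, with gains or losses fitted relative to DMSO controls.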

[16] = BSK_3C_VCAM1: BioMAP Diversity Plus: 3C Assay for Vascular cell adhesion molecule 1 (VCAM1) Biomarker Activity (AID 2282999); settings: BioMAP 3C HUVEC, VCAM1 ELISA, cytokine-stimulated; actives raise or lower the signal
Procedure, shortened: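 Vascular primary endothelium (human umbilical vein) was exposed to chemicals and assayed 24 h later. VCAM-1 levels came from ELISA, with DMSO serving as baseline for bidirectional fitting.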

[17] = ATG_NF_kB_CIS: Attagene CIS-FACTORIAL HepG2 Assay for human Nuclear Factor Kappa B (NF-kB) (AID 2282991); settings: HepG2 Attagene cis-factorial NF-kB reporter mRNA; actives raise or lower the signal
Procedure, shortened: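 Measures mRNA induction of an NF-kB-responsive cis-element reporter in HepG2 cells transfected with multiple reporter units, sampled 24 h post-dosing; quantified by fluorescence after RT-PCR and capillary electrophoresis, fitted for activation or inhibition against DMSO.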

Measured: AC50

CC(C)(C)C1CCC(O)CC1 (stereo not drawn)
inactive: [1] | [2] | [3] | [4] | [5] | [6] | [7] | [8] | [9] | [10]

Nc1cc([N+](=O)[O-])ccc1C(=O)O
active: [8] 51.8 µM
inactive: [1] | [2] | [11] | [12] | [4] | [5] | [6] | [7] | [9] | [10]

CC(=O)OC(C)(C)C1CC=C(C)CC1 (stereo not drawn)
active: [14] 29.8 µM | [15] 32.3 µM
inactive: [1] | [13] | [12] | [4] | [5] | [6] | [7] | [8] | [9] | [10] | [16]

CC1=CCC(=C(C)C)CC1
inactive: [1] | [2] | [11] | [12] | [4] | [5] | [6] | [7] | [9] | [10]
active: [8] 32 µM

CC(C)N1C(=O)c2ccccc2C1=O
inactive: [1] | [3] | [13] | [4] | [5] | [6] | [7] | [17] | [8] | [9] | [10]

FC(F)(F)c1ccc(Cl)c(Cl)c1
inactive: [1] | [11] | [4] | [5] | [7] | [8] | [9] | [10]

CCOC(=O)C=Cc1ccccc1
inactive: [1] | [13] | [12] | [4] | [5] | [6] | [7] | [17] | [10] | [14] | [15] | [16]
active: [8] 42.3 µM

N#CCCNCCC#N
inactive: [2] | [11] | [3] | [13] | [12] | [4] | [5] | [6] | [7] | [8] | [9]

CCC(C)(C)C1CCC(OC)CC1 (stereo not drawn)
inactive: [2] | [12] | [4] | [5] | [6] | [7] | [17] | [8] | [9] | [10]

NCCN1CCNCC1
inactive: [2] | [3] | [13] | [12] | [4] | [5] | [6] | [7] | [17] | [8] | [9] | [10]

C=CC(=O)OCCCCCC
inactive: [2] | [13] | [12] | [4] | [5] | [7] | [8] | [9] | [10]

CCOC(=O)CC1(C)OCC(C)O1 (stereo not drawn)
inactive: [2] | [3] | [5] | [6] | [7] | [17] | [8] | [10]

NNC(=O)OCc1ccccc1
inactive: [11] | [3] | [13] | [12] | [4] | [5] | [6] | [7] | [17] | [8] | [9]
